Compound activity (PubChem BioAssay)
Rac1 act GTP bind: GTP binding modulators of activated mutant Rac1, primary screen, biochemical, bead-based flow cytometry, multiplex, fluorescent GTP. Ras-related C3 botulinum toxin substrate 1 (Homo sapiens), P63000. GST-Rac1 activated beads; actives lie on both sides; 100% means binding = to untreated wells. percent activity (GTP binding), % at 10 µM. actives 0.11% (n = 190,000). AID 764, 2007;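 active = GTP binding at least 20 percentage points away from the 100% baseline, in either direction, so actives lie on both sides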
Cdc42 wt: modulators of GTP binding to wildtype Cdc42, primary screen, biochemical, multiplex bead flow cytometry, Bodipy-GTP; Cell division control protein 42 homolog (Homo sapiens), P60953; GST-Cdc42 beads; actives lie on both sides; percent activity (GTP binding), % at 10 µM; actives 0.2% (n = 190,000); AID 761, 2007;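 active = percent activity GTP binding at least 20 points away from the 100% baseline, either down as inhibitor or up as activator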;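 note: median bead fluorescence of bound Bodipy-FL-GTP at 100 nM; 0% = excess unlabeled GTP control and 100% = no compound control; below 100% means less GTP binding so inhibitor and above means activator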
Target sequence (P60953 whole entry, looked up): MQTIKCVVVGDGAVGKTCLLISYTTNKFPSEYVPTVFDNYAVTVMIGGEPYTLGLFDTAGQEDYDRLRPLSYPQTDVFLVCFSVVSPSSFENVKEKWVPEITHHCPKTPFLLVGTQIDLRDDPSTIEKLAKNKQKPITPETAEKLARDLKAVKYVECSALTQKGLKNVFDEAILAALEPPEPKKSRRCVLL
Rab7 wt modul: modulators of GTP binding to Rab7, primary screen, biochemical, wildtype, multiplex bead flow cytometry; Rab7 GTPase wild type (dog), Bodipy-FL-GTP binding; GST-Rab7 beads, fluorescent GTP binding; actives lie on both sides; untreated = 100%, excess cold GTP = 0%; GTP binding activity (percent of control), % at 10 µM; actives 0.055% (n = 190,000); AID 758, 2007;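 active = fluorescent GTP binding to Rab7 beads changed by at least 20 points from the 100% baseline, either direction, mostly lower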;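 note: median green fluorescence of bound Bodipy-FL-GTP per Rab7 bead population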
HRas wt GTP: modulators of GTP binding to HRas wildtype, primary screen, biochemical, bead-based flow cytometry, multiplex; GTPase HRas (Homo sapiens), P01112; GTP binding activity, % at 10 µM; actives 0.14% (n = 190,000); AID 759, 2007; GST-Ras wt beads, Bodipy-FL-GTP binding; actives lie on both sides;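 active = GTP binding activity at least 20% away from the 100% baseline, either lowered as inhibitor or raised as activator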;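 note: 0% = unlabeled GTP competition control and 100% = no-compound control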
Target sequence (P01112 whole entry, looked up): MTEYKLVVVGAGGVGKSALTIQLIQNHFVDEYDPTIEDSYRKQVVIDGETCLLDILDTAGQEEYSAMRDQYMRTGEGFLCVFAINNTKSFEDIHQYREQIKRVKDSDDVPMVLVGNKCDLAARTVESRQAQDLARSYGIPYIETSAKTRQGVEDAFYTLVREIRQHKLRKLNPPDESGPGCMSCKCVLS
Rac1 wt GTP bind: wildtype Rac1 GTP binding modulators, primary screen, biochemical, GST-Rac1 beads, flow cytometry, multiplex | GTP binding activity (% of control), % at 10 µM | Ras-related C3 botulinum toxin substrate 1 (Homo sapiens), P63000 | actives 0.27% (n = 190,000) | AID 757, 2007 | fluorescent GTP binding; actives lie on both sides; 0 = cold GTP competed, 100 = untreated;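 active = GTP binding activity at least 20 points away from the 100% control level, either lower or higher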
Rab2A wt mod: modulators of GTP binding to Rab2A wildtype, primary screen, biochemical, dog, bead-based flow cytometry, multiplex | GST-Rab2 wt beads, Bodipy-GTP binding | GTP binding activity, % at 10 µM | actives 0.19% (n = 190,000) | AID 760, 2007;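 active = GTP binding activity at least 20 points away from 100%, either lowered or raised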;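 note: 0% = beads with excess unlabeled GTP and 100% = no-compound control corrected for plate trend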
Starred values were filed as active, the others as inactive; [ ] = dose if it differs, or a comment. Sampled rows, rich in hits. Any-hit rate of the full collection: about 0.4%.

SMILES	Rac1 act GTP bind	Cdc42 wt	Rab7 wt modul	HRas wt GTP	Rac1 wt GTP bind	Rab2A wt mod
CCCn1nc([N+](=O)[O-])c(C(C#N)c2nc3ccccc3o2)c(Cl)c1=O (configuration not stated)	93.0	96.0	98.0	98.0	100.0	95.0
Cc1nc2ncnn2c(C)c1Cc1cccc(C(F)(F)F)c1	93.0	102.0	99.0	99.0	99.0	101.0
CC(C)CCNCC1OCc2ccccc2CO1	101.0	102.0	105.0	102.0	102.0	102.0
Oc1ccc(NC(=S)N=Nc2c(O)[nH]c3ccccc23)cc1	86.0	71.0*	101.0	77.0*	70.0*	75.0*
COC(=O)C1=NN(C(=O)c2cccc(Br)c2)C(O)(c2ccc(Cl)cc2)C1 (configuration not stated)	79.0*	78.0*	94.0	85.0	85.0	82.0
CC1=NN(C(=O)c2ccc(Cn3nc(C)cc3C)o2)C(O)(C(F)(F)F)C1 (configuration not stated)	103.0	113.0	105.0	107.0	110.0	109.0
CC(C)Sc1nc(-c2ccccc2)cc(=O)[nH]1	105.0	115.0	104.0	110.0	128.0*[activator]	109.0
Cc1ccc(/C=C/C(=O)Nc2sc3c(c2C#N)CCCC3)o1	99.0	103.0	99.0	103.0	103.0	100.0
Cc1ccc(S(=O)(=O)/N=C(\N)Nc2nc(C)c3ccccc3n2)cc1	98.0	92.0	100.0	96.0	95.0	94.0
CCCCCN1C(=O)Cn2c(nc3ccccc3c2=O)C1C (configuration not stated)	94.0	97.0	101.0	95.0	94.0	97.0
CC(C)C(=O)N1CCN(c2ccccc2NC(=O)c2cccc(Cl)c2)CC1	108.0	116.0	108.0	112.0	121.0*[activator]	111.0
Cc1ccc(C)c(N2CCN(C(=O)CN(C)S(=O)(=O)c3ccc4c(c3)CCC(=O)N4)CC2)c1	80.0	76.0*	84.0	82.0	79.0*	77.0*
Cc1ccc(C)c(N2CCN(C(=O)c3ccc(CS(=O)(=O)c4ccccc4C)o3)CC2)c1	83.0	89.0	93.0	89.0	87.0	87.0
Nc1ccc(-c2cn3cccnc3n2)cc1	86.0	79.0*	90.0	78.0*	72.0*	78.0*
COc1ccc(C)cc1NC(=O)c1ccccc1NS(=O)(=O)c1cccc2cccnc12	97.0	104.0	97.0	99.0	104.0	100.0
CCOC(=O)C1=NN(C(=O)c2ccc(OC)cc2)C(O)(c2ccc(Cl)cc2)C1 (configuration not stated)	98.0	100.0	95.0	98.0	99.0	96.0
COc1ccc(N(CC(=O)Nc2cccc(C)c2C)S(=O)(=O)c2c(C)n[nH]c2C)cc1	88.0	83.0	87.0	84.0	81.0	79.0*
COc1cc2c(cc1NCc1ccccn1)oc1ccccc12	100.0	105.0	102.0	103.0	105.0	100.0
Cn1cccc1/C=C1\SC(=S)N(NC(=O)c2ccccc2Cl)C1=O	89.0	88.0	90.0	89.0	78.0*	83.0
O=C(COC(=O)/C=C/c1ccc(Cl)cc1)Nc1ccc2c(c1)OCCO2	78.0*	83.0	87.0	81.0	79.0*	76.0*
C=CCn1c(-c2csc(-c3ccc(Cl)cc3)n2)n[nH]c1=S	101.0	116.0	105.0	110.0	120.0*[activator]	112.0
O=C(O)CC/C(=C\c1ccc(N2CCCC2)c([N+](=O)[O-])c1)c1nc2ccccc2s1	75.0*	75.0*	81.0	79.0*	82.0	74.0*
NC1=NC(=O)/C(=C/c2cn(CCC(=O)O)nc2-c2ccc(Cl)cc2)S1	85.0	85.0	89.0	81.0	77.0*	81.0
O=C1/C(=C\c2ccc(-c3ccccc3Cl)o2)SC(=S)N1CC1CCCO1 (configuration not stated)	59.0*	63.0*	68.0*	55.0*	59.0*	62.0*
